# Test results published in PubChem BioAssay (Tox21).
# Inconclusive results are not listed. Unmarked numbers belong to inactive results. Calls follow the shape of the dose curve; as a rule, active = well fitted cell-killing curve with a large enough effect in the repeat runs; inconclusive = weak or mixed curves; inactive = no such curve, though single readings can be large or run the other way. Positions of bridges follow the written chain, without caps; N, C: chain ends. Non-standard residues stand in square brackets, D forms with d. Residues, ends and D or L forms follow the SMILES beside them. hArg = N=C(N)NCCCC[C@H](N)C(=O)O; Mpa = O=C(O)CCS
# Test: qHTS assay to identify small molecule antagonists of the peroxisome proliferator-activated receptor delta (PPARd) signaling pathway - cell viability counter screen (AID 743213); also: nearly all actives have a fitted effect of over 50% in size
# Details: PPARd-bla HEK293H viability, CellTiter-Glo luminescence, 17 h; series mostly up to 62 µM; viability change, negative = cytotoxic: at the top concentration
# Excerpt: U.S. Tox21 Program National Center for Advancing Translational Sciences [NCATS] NIH Chemical Genomics Center [NCGC] U.S. Environmental Protection Agency [EPA] National Institutes of Environmental Health Sciences [NIEHS] National Toxicology Program [NTP] U.S. Food and Drug Administration [FDA] Tox21 Assay Overview: The peroxisome proliferator-activated receptors (PPARs) are lipid-activated transcription factors of the nuclear receptor superfamily with three distinct subtypes namely PPAR alpha, PPAR delta (PPARd) and PPAR gamma. All these subtypes heterodimerizes with Retinoid X receptor (RXR) and have different physiological functions. […] To identify the compounds that inhibit PPAR-delta signaling, GeneBLAzer PPAR delta UAS-bla HEK293H cell line (Invitrogen, Carlsbad, CA, USA) containing a beta-lactamase reporter gene under the control of an Upstream Activator Sequence (UAS) was used to screen the Tox21 compound library. The cytotoxicity of the Tox21 compound library against the PPARd-bla cell line was tested in parallel by measuring the cell viability using CellTiter-Glo assay (Promega, Madison, WI) in the same wells.
# Tox21 Assay Protocol Summary: PPARd-bla cells were dispensed at 3000 cells/5uL/well in 1536-well black wall/clear bottom plates using a Multidrop Combi (Thermo Fisher Scientific, Waltham, MA) dispenser. After the assay plates were incubated at 37 C and 5% CO2 for 5 h, 23 nL of compounds dissolved in DMSO, positive controls or DMSO only was transferred to the assay plate by a Pintool station (Kalypsys, San Diego, CA), followed by addition of 1ul L165041 (300 nM, final concentration in the wells). The assay plates were incubated at 37 C for 17 h, and then 1 uL of LiveBLAzerTM B/G FRET substrate was added using a Bioraptr Flying Reagent Dispenser (FRD) workstation (Beckman Coulter, Indianapolis, IN, USA). The assay plates were incubated at room temperature for 2 h and fluorescence intensity was measured by an Envision plate reader (PerkinElmer, Shelton, CT). For cell viability readout that measures cytotoxicity, 3 ul/well of CellTiter-Glo reagent was added into the assay plates using a Bioraptr FRD. After 30 min incubation at room temperature, the luminescence intensity in the plates was measured using a ViewLux plate reader (PerkinElmer).
# % is scaled to controls: 0 for no effect and ±100 for the full control effect.
row,SMILES,"viability change, negative = cytotoxic"
1,CC(C)CCOC(=O)c1ccccc1,15.6%
2,CC1(C)[C@H]2CC[C@](C)(C2)[C@H]1O,5.15% [at 80.4 µM]
3,NCCOCCN,11.6%
4,Cc1c(C(=O)c2c[nH]n(C)c2=O)ccc(S(C)(=O)=O)c1C1=NOCC1,2.81% [at 28.9 µM]
5,CC(C)=CCC/C(C)=C/COC=O,-18%
6,OC1(c2ccc(Cl)cc2)CCNCC1,-3.52%
7,CSc1cnccn1,-20.4%
8,CC(=O)OC1CCCCC1C(C)(C)C (stereo not given),15.6%
9,CC(N)CCCC(C)(C)O (stereo not given),-13.3%
10,COC(=O)CCCCC(=O)O,7.94%
11,O=C[O][Al]([O]C=O)[O]C=O,-0.261%
12,CC(S)C(C)S (stereo not given),16.1% [at 80.4 µM]
13,CC(CO)(CO)CO,6.27% [at 80.4 µM]
14,CCOCCOCC,12.4% [at 80.4 µM]
15,c1ccc2c(CC3=NCCN3)cccc2c1,-1.89%
16,O=Cc1ccccc1Cl,-3.56%
17,C[Si]1(C)O[Si](C)(C)O[Si](C)(C)O[Si](C)(C)O[Si](C)(C)O1,5.34%
18,CC1=C(C(=O)O)N2C(=O)[C@@H](NC(=O)[C@H](N)c3ccccc3)[C@H]2SC1,9.35%
19,Cc1cccc(Cl)c1,6.13%
20,Nc1nc(-c2ccccc2)c(Br)c(=O)[nH]1,2.33%

row,SMILES,"viability change, negative = cytotoxic"
1,C=CC/C=C/C,12% [at 80.4 µM]
2,NC(=O)[C@@H]1CSSCCC(=O)N[C@@H](CCCCN=C(N)N)C(=O)NCC(=O)N[C@@H](CC(=O)O)C(=O)N[C@@H](Cc2c[nH]c3ccccc23)C(=O)N2CCC[C@H]2C(=O)N1 ([Mpa][hArg]GDWPC-NH2; disulfide 1-7),-1.96%
3,CC1CCc2c(N3CCC(O)CC3)c(F)cc3c(=O)c(C(=O)O)cn1c23 (stereo not given),9.22%
4,CC(C)NCC(O)c1ccc2ccccc2c1 (stereo not given),-14.6%
5,COC(=O)CCCCC(CCSS/C(CCO)=C(\C)N(C=O)Cc1cnc(C)nc1N)SC(C)=O (stereo not given),-4.96%
6,CCCCOCCOC(=O)COc1ccc(Cl)cc1Cl,2.2%
7,Cc1ccc2c(c1)C(=O)c1ccccc1C2=O,3.35%
8,CC1(C)CC(OC(=O)CCCCCCCCC(=O)OC2CC(C)(C)NC(C)(C)C2)CC(C)(C)N1,-14.9% [at 28.9 µM]
9,C=C(C)[C@@H]1CC=C(C)CC1,10.9%
10,CCCC(CC)c1ccccc1 (stereo not given),0.445%
11,OCCN1CCOCC1,0.01%
12,O=C(O)c1cc2ccccc2nc1C(=O)O,3.61%
13,C=CC(=O)CCCCC,-5.43% [at 80.4 µM]
14,CC(C)OC(=O)CCC(=O)OC(C)C,17.3%
15,CN(C)CCCO[C@@H]1[C@H]2OC(C)(C)O[C@H]2O[C@@H]1C(O)CO (stereo not given in full),0.318%
16,CO[C@@]1(NC(=O)Cc2cccs2)C(=O)N2C(C(=O)O)=C(COC(N)=O)CS[C@@H]21,-14%
17,OC[C@H]1O[C@@H](O[C@@H]2[C@@H](CO)O[C@](O)(CO)[C@H]2O)[C@H](O)[C@@H](O)[C@H]1O,8.02%
18,COC(=O)/C=C\C(=O)O,-4.19%
19,CCC/C=C(\C=O)CC,9.53%
20,COc1ccc2c(c1)c1c3n2CCN(C)C3=NCC1,9.82%
